GPT2 inh: GPT2 alanine aminotransferase inhibition; AID 1671188; Recombinant GPT2, coupled pyruvate oxidase/HRP Amplex Red fluorescence; Q8TD30; 100,000 compounds, 0.25% hits; Potency, µM (top dose mostly 57.7 µM), for inactives: at the top dose activity change, negative = inhibition, hits mostly inhibitors; further: nearly all actives have a fitted effect of over 60% in size
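Recombinant GPT2 (10ng/uL) with 250uM a-KG and 2mM L-alanine, 30 min at room temperature, in HEPES pH 7.5 buffer. Pyruvate detected by pyruvate oxidase/HRP/Amplex Red fluorescence after 30 min in the dark; AOA (50uM) as positive control.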
hNpr1 antagonist: antagonists of human natriuretic peptide receptor Npr1; Potency, µM (doses to about 46.3 µM), for the others: top-dose activity change, negative = inhibition, actives largely listed as inhibitors; 76,000 compounds, 1.6% hits; HEK293 hNpr1 GloSensor cGMP, ANP-stimulated luminescence; P16066; AID 1347048; calls by dose curve; further: nearly all actives have a fitted effect of over 60% in size
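HEK293 cells stably expressing human Npr1 and cGMP GloSensor pGS-40F, loaded 2 h with 2% GloSensor reagent, given compound 30 min at room temperature. Luminescence read before and 20 min after 0.1 nM hNppA.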
HEK293 tox: kills HEK 293 cells | HEK 293 viability, ATP luminescence (CellTiter-Glo), 48-72 h | Potency, µM (top dose mostly 115 µM), for the others: at the highest dose activity change, negative = cytotoxicity, actives largely listed as inhibitors | 94,000 compounds, 6.6% hits | AID 1345083; further: nearly all actives have a fitted effect of over 60% in size
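qHTS cytotoxicity; HEK 293, 250 cells/well; compound pinned; 48 or 72 hr, 37 degree Celsius, 5% CO2, 95% humidity; CellTiter-Glo, 10 min RT; luminescence (ATP).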
FLuc inh: blocks purified firefly luciferase enzyme activity. P08659. purified P. pyralis luciferase, luminescence, biochemical. Potency, µM (top dose mostly 115 µM), hits mostly inhibitors. 76,000 compounds, 2.5% hits; further: nearly all actives have a fitted effect of over 65% in size
Target sequence (P08659 whole entry, looked up): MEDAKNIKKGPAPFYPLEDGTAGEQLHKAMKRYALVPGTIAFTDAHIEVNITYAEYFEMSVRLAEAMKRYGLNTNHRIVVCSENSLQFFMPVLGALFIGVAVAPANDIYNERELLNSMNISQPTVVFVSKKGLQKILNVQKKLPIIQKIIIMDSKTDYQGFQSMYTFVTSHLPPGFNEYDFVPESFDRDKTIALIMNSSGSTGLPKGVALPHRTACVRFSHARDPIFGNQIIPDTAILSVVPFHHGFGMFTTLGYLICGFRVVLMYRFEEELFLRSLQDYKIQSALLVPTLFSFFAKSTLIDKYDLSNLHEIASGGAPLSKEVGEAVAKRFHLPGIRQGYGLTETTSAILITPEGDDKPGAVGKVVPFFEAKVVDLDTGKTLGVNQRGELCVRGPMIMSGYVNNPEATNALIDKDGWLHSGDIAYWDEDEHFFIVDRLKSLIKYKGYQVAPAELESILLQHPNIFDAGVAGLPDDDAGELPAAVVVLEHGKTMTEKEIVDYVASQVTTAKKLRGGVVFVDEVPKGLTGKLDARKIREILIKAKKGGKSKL
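Biochemical qHTS: compound (6-point titration) added to 10uM D-luciferin plus 10uM ATP in Tris acetate pH 7.5 buffer with Mg, Tween-20 and BSA, then purified enzyme at 10nM; light output imaged.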
NIH3T3 tox: NIH 3T3 cell cytotoxicity; NIH 3T3 viability, CellTiter-Glo ATP luminescence, 48-72 h; Potency, µM (doses to about 96.7 µM), for the others: at the highest dose activity change, negative = cytotoxicity, hits mostly inhibitors; 94,000 compounds, 4.3% hits; AID 1345082; further: nearly all actives have a fitted effect of over 55% in size
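NIH 3T3 cells at 400 cells/well received 23 nL of compound by pintool and were incubated 48 or 72 h at 37 °C. Viability was read as ATP-coupled CellTiter-Glo luminescence.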
The depositor's hits bear a star; [ ] = dose if it differs, or a comment. A selection: hits, their analogues and other compounds. The true share with any hit is near 10%. Unless noted, the call rests on the fitted dose curve; in most records, active means well fitted curve in the direction sought with a large enough effect; inconclusive means small, poorly fitted or top-dose-only effect, or another doubt; inactive means no such curve, though single readings can be large; an effect the other way counts as inactive or inconclusive. On the % scale 0 is the no-effect control and ±100 the full control effect; potency means the concentration at half of the fitted maximal effect.

Screening O=C1NCC(=O)N2CC3(CCN(C(=O)C4CCCCC4)CC3)CC12 (stereo not given) returned GPT2 inh inactive, HEK293 tox inactive and NIH3T3 tox -6%.
For Cc1ccc(-c2cn3c(n2)CO[C@@H](CNC(=O)NCc2ccccc2)C3)cc1 the results were GPT2 inh 3%[88.5 µM], hNpr1 antagonist 0%[70.6 µM], HEK293 tox inconclusive, FLuc inh 71µM* and NIH3T3 tox -17%[138 µM].
`COc1ccccc1Nc1ccnc(N2CCC(NC(=O)c3ccc(Cl)cc3)CC2)n1` gave GPT2 inh 1%, HEK293 tox 35µM* and NIH3T3 tox 32µM*.
`CCCNC(=O)[C@@H]1Cc2cn(Cc3ccccn3)c3cccc(c23)[C@H](CC(C)C)N1` gave GPT2 inh -17%[88.5 µM], hNpr1 antagonist -26%[70.6 µM], HEK293 tox inconclusive, FLuc inh inactive and NIH3T3 tox inconclusive.
Screening CN(C)CC(=O)N1Cc2ccccc2CC2(CCCCN2Cc2ccccc2)C1 (stereo not given) returned GPT2 inh inactive, HEK293 tox inconclusive and NIH3T3 tox inconclusive.
Screening O=C1CCCCC(C(=O)NCc2ccc3c(c2)OCO3)N1 (stereo not given) returned GPT2 inh inactive, hNpr1 antagonist 4%, HEK293 tox 8%, FLuc inh inactive and NIH3T3 tox inactive.
For COCCCNC(=O)c1cn2cc(-c3cccc(OC)c3)sc2n1 the results were GPT2 inh -6%[88.5 µM], HEK293 tox 79µM* and NIH3T3 tox inconclusive.
`COc1cccc(-c2ccc(C(=O)N3CCC(NC(=O)Cc4cccc(Cl)c4)CC3)cc2)c1` gave GPT2 inh -7%, HEK293 tox 25µM* and NIH3T3 tox inconclusive.
Screening CC(=O)N1CCCC(C(=O)N2CCC3(CC2)CC(=O)Nc2ccccc2O3)C1 (stereo not given) returned GPT2 inh inactive, HEK293 tox -10% and NIH3T3 tox -16%.
Screening O=C(NCc1cccc(Cl)c1)C1CCN(C(=O)c2ncn3c2COC(c2ccc(F)cc2)C3)CC1 (stereo not given) returned GPT2 inh inconclusive, hNpr1 antagonist 3%, HEK293 tox 14%, FLuc inh 25µM* and NIH3T3 tox 1%.
For COc1ccc(-c2cnc3n[nH]c(-c4ccccc4C)c3n2)cn1 the results were GPT2 inh inactive, hNpr1 antagonist -9%[70.6 µM], HEK293 tox 32µM*, FLuc inh inactive and NIH3T3 tox inconclusive.
`COc1ccccc1CN1CCNc2cnc(Oc3ccccc3)cc2C1` gave GPT2 inh inactive, hNpr1 antagonist -14%[70.6 µM], HEK293 tox inconclusive, FLuc inh inactive and NIH3T3 tox inconclusive.
O=C(c1ccccc1)N1CCN(C(=O)c2nc3cccnc3n(C3CCCC3)c2=O)CC1 was read as GPT2 inh -2%, HEK293 tox -2% and NIH3T3 tox -11%.
For O=C(NCC1CC1)c1ccc2nc(-c3ccccn3)oc2c1 the results were GPT2 inh inactive, HEK293 tox 112µM* and NIH3T3 tox inconclusive.
Cc1nc(CN2C[C@H](C(=O)NCCOc3ccccc3)C[C@@H]2c2ccc(F)cc2)cs1 was read as GPT2 inh 4%[88.5 µM], hNpr1 antagonist -18%[70.6 µM], HEK293 tox 89µM*, FLuc inh inactive and NIH3T3 tox 56µM*.
`Cc1ccc(Nc2ccnc(N3CCC(C(=O)N4CCC(Cc5ccccc5)CC4)CC3)n2)cc1` gave GPT2 inh 1%, HEK293 tox 35µM* and NIH3T3 tox inconclusive.
Screening Cn1cnc(C(=O)N2CCC3(CC2)CC(N(Cc2ccc(F)cc2)C2CC2)CCO3)c1 (stereo not given) returned GPT2 inh 3%, hNpr1 antagonist 14%, HEK293 tox -21%, FLuc inh inactive and NIH3T3 tox -16%.
`COc1ccc2c(c1)C(CNc1ccc(C)c([S+](=O)([O-])N3CCOCC3)c1)=CC(C)(C)CO2` gave HEK293 tox inconclusive and NIH3T3 tox -33%.
`Cc1noc(C)c1-c1cc2c(cc(C)n2CCN(C)C)c(-c2ccccc2O)n1` gave GPT2 inh -9%[88.5 µM], hNpr1 antagonist 0%[70.6 µM], HEK293 tox 45µM*, FLuc inh inactive and NIH3T3 tox 32µM*.
Screening O=[S+]1([O-])NC2(CCN(Cc3cccc4ccccc34)CC2)CNc2ccccc21 returned GPT2 inh 2%, hNpr1 antagonist -11%, HEK293 tox 40µM*, FLuc inh inactive and NIH3T3 tox inconclusive.
COc1cc(-c2noc(-c3ncn4c3COC(c3ccc(F)cc3)C4)n2)cc(OC)c1OC (stereo not given) was read as GPT2 inh inactive, hNpr1 antagonist 0%, HEK293 tox inconclusive, FLuc inh inactive and NIH3T3 tox inconclusive.
Screening C[C@@H](NC(=O)C1CCCCC1)c1c(-c2ccc(F)cc2)noc1C(=O)O returned GPT2 inh -2%[88.5 µM], hNpr1 antagonist -1%[70.6 µM], HEK293 tox -7%[172 µM], FLuc inh inactive and NIH3T3 tox 40µM*.
For CC(=O)NC1(C)CN(Cc2ccc(-c3cccc(C(F)(F)F)c3)s2)C1 the results were GPT2 inh -12%[88.5 µM], hNpr1 antagonist inconclusive, HEK293 tox 63µM*, FLuc inh 13µM* and NIH3T3 tox 45µM*.
`Fc1cccc(-c2cnc([C@@H]3COCCN3C3CCCCC3)[nH]2)c1` gave GPT2 inh 5%[88.5 µM], hNpr1 antagonist 5%[70.6 µM], HEK293 tox inconclusive, FLuc inh inactive and NIH3T3 tox -23%[138 µM].
For CC(C)C[C@@H]1N[C@H](C(=O)NCc2ccccn2)Cc2cn(Cc3ccncc3)c3cccc1c23 the results were GPT2 inh inconclusive, hNpr1 antagonist -10%, HEK293 tox 25µM*, FLuc inh inactive and NIH3T3 tox inconclusive.
Screening O=C(NCc1ccccc1)C1CCN(Cc2ccccc2-c2cccnc2)CC1 returned GPT2 inh 2%, HEK293 tox -2% and NIH3T3 tox -17%.

High-throughput results deposited in PubChem by National Center for Advancing Translational Sciences (NCATS).
